Active and inactive are the calls of the source.

Experiment [1] can be described thus: binders of probe aFSTL3 on microarray, primary screen, stem cell growth factor project, biochemical, small-molecule microarray, fluorescence 635/667 (AID 1064).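 Also: measures binding of the biotinylated anti-FSTL3 antibody to printed compounds.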 The following applies: higher = more signal.
Experiment [2] in a line: binders from COS7 lysate, DM2A8 probe, primary screen, torsin A project, cell lysate, small-molecule microarray, fluorescence 635/667 (AID 1065). The following applies: higher = more signal, COS7 lysate expressing mutant human TOR1A.
Experiment [3] can be described thus: binders of probe aFGF2 on microarray, primary screen, stem cell growth factor project, biochemical, small-molecule microarray, fluorescence 635/667 (AID 1067).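 Also: measures binding of biotinylated aFGF2 protein to printed compounds on slides; z-score merges feature fluorescence and signal-to-noise across triplicate slides.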 To be noted: higher = more signal.
The nature of experiment [4]: binders of probe aFGF10 on microarray, primary screen, stem cell growth factor project, biochemical, small-molecule microarray, fluorescence 635/667 (AID 1071).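 Also: score merges 667 nm spot intensity and signal to noise from triplicate slides.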 The following applies: higher = more signal.
Experiment [5] concerns the target Neurogenic locus notch homolog protein 2 (Homo sapiens) (UniProt Q04721). In words: Notch2 binders on small-molecule microarrays, primary screen, biochemical, small-molecule microarray, 635 nm fluorescence, stem cell growth factors (AID 1073). To be noted: Notch2 binding, higher = more signal.
In experiment [6] the target is Pro-neuregulin-1, membrane-bound isoform (Homo sapiens) (UniProt Q02297). The experiment is described as follows: NRG1 binders on small-molecule microarrays, primary screen, psychiatric disease protein project, biochemical, small-molecule microarray, fluorescence 635/667 (AID 1075).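 Also: score combines 667 nm spot fluorescence with signal to noise.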 The following applies: NRG1 binding, 635 nm fluorescence, higher = more signal.
For experiment [7], the system named is Neuregulin-1 EGF-like domain. The experiment is described as follows: binders of neuregulin-1 EGF-like domain, primary screen, biochemical, small-molecule microarray, 635 nm fluorescence (AID 1081).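 Also: binding of the protein to compounds printed on small-molecule microarray slides.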 The following applies: small-molecule microarray binding, higher = more signal.
Experiment [8] in a line: FRG1 promoter luciferase signal modulators, primary screen, FRG1 inhibition for FSHD, cell-based, C2C12 myotubes, firefly/Renilla luciferase, luminescence (AID 1084). The following applies: higher = more signal, called active from +8 up or from −8 down.
The nature of experiment [9]: binders of probe aFST on microarray, primary screen, stem cell growth factor project, biochemical, small-molecule microarray, fluorescence 635/667 (AID 1086).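 Also: score merges 667 nm fluorescence with signal-to-noise of each printed compound spot.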 The following applies: higher = more signal.
Experiment [10] in a line: binders of probe aHhip on microarray, primary screen, stem cell growth factor project, biochemical, small-molecule microarray, fluorescence 635/667 (AID 1087).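 Also: score merges spot fluorescence at 667nm with spot signal to noise ratio.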 The following applies: higher = more signal.

Neurogenic locus notch homolog protein 2 (Homo sapiens), sequence (Q04721 whole entry, looked up, canonical isoform): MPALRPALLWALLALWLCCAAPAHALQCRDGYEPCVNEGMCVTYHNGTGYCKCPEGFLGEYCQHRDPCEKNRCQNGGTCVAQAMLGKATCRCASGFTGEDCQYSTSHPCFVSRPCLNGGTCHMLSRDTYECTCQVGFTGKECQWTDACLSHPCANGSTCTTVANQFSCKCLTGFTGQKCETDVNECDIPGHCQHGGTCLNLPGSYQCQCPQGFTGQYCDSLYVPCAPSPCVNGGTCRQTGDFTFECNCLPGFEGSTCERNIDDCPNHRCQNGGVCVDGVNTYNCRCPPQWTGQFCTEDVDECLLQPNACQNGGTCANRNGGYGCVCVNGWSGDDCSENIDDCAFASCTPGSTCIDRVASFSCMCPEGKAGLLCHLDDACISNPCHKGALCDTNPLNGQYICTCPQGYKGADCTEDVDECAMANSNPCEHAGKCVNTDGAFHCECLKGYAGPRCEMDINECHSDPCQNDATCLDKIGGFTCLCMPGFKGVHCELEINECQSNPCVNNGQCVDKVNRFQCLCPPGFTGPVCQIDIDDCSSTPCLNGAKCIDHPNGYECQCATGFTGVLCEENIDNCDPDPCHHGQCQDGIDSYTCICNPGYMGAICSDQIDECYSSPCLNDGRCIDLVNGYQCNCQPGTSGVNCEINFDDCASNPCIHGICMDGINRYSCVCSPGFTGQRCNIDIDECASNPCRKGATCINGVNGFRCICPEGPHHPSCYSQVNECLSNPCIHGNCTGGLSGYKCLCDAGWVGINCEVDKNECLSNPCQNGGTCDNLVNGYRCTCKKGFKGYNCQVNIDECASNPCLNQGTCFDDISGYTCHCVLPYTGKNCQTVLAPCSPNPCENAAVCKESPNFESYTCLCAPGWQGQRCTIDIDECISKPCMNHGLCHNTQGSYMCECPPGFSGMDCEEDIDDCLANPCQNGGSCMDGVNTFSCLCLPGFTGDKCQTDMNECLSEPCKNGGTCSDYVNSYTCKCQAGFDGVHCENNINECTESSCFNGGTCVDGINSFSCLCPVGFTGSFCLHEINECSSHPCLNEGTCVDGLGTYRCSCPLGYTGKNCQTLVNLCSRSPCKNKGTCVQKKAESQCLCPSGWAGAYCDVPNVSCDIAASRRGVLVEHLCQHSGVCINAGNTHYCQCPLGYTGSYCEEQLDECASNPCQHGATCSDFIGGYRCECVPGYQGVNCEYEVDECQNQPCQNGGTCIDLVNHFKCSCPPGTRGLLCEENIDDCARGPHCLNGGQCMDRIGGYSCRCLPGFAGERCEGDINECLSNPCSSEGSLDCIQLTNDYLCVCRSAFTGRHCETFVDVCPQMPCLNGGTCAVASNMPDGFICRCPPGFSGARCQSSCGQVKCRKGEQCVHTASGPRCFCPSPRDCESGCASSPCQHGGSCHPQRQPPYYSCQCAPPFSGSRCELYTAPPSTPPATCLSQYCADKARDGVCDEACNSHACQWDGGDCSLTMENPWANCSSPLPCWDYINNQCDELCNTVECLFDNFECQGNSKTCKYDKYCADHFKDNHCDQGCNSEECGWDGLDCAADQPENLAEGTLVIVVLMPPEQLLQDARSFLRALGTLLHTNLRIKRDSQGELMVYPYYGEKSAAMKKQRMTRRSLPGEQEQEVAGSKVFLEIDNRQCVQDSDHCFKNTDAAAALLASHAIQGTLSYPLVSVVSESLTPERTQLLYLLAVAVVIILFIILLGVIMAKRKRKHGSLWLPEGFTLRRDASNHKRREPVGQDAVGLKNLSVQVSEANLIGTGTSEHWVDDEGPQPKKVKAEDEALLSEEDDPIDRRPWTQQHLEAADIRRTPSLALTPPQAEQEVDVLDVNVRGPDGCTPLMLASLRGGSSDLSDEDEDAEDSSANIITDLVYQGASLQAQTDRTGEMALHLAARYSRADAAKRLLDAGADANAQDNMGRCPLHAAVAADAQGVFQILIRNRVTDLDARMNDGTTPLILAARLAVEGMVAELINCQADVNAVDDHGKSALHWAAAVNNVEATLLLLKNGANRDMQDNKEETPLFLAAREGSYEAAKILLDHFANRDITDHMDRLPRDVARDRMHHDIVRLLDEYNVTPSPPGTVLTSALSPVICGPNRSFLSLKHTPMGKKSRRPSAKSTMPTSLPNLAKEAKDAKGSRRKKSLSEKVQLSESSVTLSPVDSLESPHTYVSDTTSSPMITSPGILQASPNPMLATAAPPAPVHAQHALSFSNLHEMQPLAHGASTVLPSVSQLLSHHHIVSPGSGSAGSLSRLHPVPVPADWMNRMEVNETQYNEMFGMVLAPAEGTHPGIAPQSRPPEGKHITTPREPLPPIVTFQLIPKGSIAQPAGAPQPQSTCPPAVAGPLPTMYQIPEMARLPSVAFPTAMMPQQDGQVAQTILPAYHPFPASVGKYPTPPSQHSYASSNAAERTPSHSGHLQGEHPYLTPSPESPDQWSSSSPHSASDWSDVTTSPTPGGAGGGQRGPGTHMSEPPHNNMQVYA
Pro-neuregulin-1, membrane-bound isoform (Homo sapiens), sequence (Q02297 whole entry, looked up, the tested form may be a part, canonical isoform): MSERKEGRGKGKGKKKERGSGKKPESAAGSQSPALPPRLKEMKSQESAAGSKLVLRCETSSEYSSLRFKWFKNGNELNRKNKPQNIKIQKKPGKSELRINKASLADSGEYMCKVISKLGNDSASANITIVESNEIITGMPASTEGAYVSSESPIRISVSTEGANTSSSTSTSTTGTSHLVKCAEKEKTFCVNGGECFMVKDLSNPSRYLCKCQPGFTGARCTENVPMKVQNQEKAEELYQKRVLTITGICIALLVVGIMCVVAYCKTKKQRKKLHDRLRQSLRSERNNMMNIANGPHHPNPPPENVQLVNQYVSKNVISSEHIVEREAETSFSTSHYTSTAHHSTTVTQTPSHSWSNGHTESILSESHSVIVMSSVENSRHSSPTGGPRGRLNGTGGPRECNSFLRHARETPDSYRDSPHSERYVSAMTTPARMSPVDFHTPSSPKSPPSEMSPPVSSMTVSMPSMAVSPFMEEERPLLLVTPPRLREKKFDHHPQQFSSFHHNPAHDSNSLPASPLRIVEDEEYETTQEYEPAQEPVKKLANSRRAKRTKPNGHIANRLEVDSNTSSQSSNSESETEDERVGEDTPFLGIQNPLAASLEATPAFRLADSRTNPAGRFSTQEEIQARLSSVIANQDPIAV

Consider `CC(C)[C@@H](OCc1ccccc1)[C@H](C)C=NOC[C@@H](C)[C@H](OCc1ccccc1)C(C)C`, for which the composite z-score is -0.539 in [1]; 0.0717 in [2]; -0.164 in experiment [3]; 0.31 in [4]; 0.303 in [5]; 0.106 in experiment [6]. Further, the composite z-score in [7] was -0.44; in experiment [9], -0.0889; in experiment [10], -0.131. In addition, in [8], the z-score was -0.108 (inactive).

Turning to `COCCOC(=O)N1C(=O)[C@@]2(c3ccccc31)[C@H](C(N)=O)[C@H]1C(=O)O[C@H](c3ccccc3)[C@H](c3ccccc3)N1[C@@H]2c1ccccc1OCCO`, the composite z-score in experiment [1] is 0.0407; in [2], 1.67; in [3] it was 0.147; in [4], 0.937; in [5] it was 0.899; in experiment [6] it was 1.42. The composite z-score in experiment [7] was determined as 1.11; in [9], 0.521; in [10], 0.234. Besides, the z-score in [8] was -0.732 (inactive).

For `COC(=O)C1=CCC(c2cccc(Cl)c2)O1` (stereo not given), the composite z-score in [1] is 0.005; in experiment [2] it was -0.0992; in [3], -0.0901; in experiment [4] it was 0.0994; in [5], -0.104; in experiment [6] it was 1.25. Further, the composite z-score in experiment [7] was 0.584; in experiment [9], -0.0195; in [10], 0.0749. In addition, the z-score in experiment [8] was -0.912 (inactive).

As to `COCCCNC(=O)[C@@]1(CCS(=O)(=O)c2ccccc2)N=C(c2ccc(OCCCO)cc2)O[C@H]1c1ccccc1`, the composite z-score in experiment [1] stood at 0.958; in experiment [2], 1.5; in experiment [3], 0.378; in experiment [4], 1.18; in [5] it was 0.674; in [6] it was 1.25. The figures for the composite z-score in experiment [7], in experiment [9] and in experiment [10] were 1.31, 0.56 and 2.04, respectively. Moreover, the z-score in [8] is -1.23 (inactive).

As to `CCOC(=O)NN=C1C[C@@H](O)[C@@H](O)[C@@H]2[C@@H]3C(=O)N(C[C@@H]4CCCO4)C(=O)[C@@H]3CC[C@@H]12`, the composite z-score in experiment [1] is -0.216; in experiment [2], 0.0306; in [3] it was -0.0786; in [4] it was 0.454; in [5], 0.453; in experiment [6], 0.121. Also, the composite z-score was 0.69 in experiment [7], 0.0701 in experiment [9] and -0.0994 in [10]. For the same molecule, the z-score in experiment [8] was 0.52 (inactive).

In the case of `C[C@@H]1C=CCC(=O)OC[C@H](C)C(=O)N2CCC[C@H]2C(=O)OC1`, the composite z-score in experiment [1] was -0.586; in experiment [2] it was 2.45; in experiment [3], -0.178; in experiment [4], 0.349; in experiment [5], 0.285; in experiment [6], -0.824. Besides, the composite z-score in experiment [7] is 1.04; in experiment [9] it was 0.165; in [10] it was -0.0296. Besides, in experiment [8], the z-score was 0.465 (inactive).

Consider `CN1C(=O)C2C=CC(C(O)c3ccc(I)cc3)N(NC(=O)OC(C)(C)C)C2C1=O` (stereo not given), for which the composite z-score was 0.108 in experiment [1]; -0.0004 in experiment [2]; 0.111 in [3]; 0.652 in experiment [4]; 1.68 in [5]; 1.69 in experiment [6]. Also, the composite z-score is 1.38 in experiment [7], 1.18 in experiment [9] and -0.0994 in experiment [10]. Moreover, the z-score in experiment [8] is -3.23 (inactive).

In the case of `C=CC[C@@H]1C=C[C@H](ON=C[C@@H](OC)[C@H](C)C=CCC(=O)OC)[C@@H](CO)O1`, the composite z-score in experiment [1] is -0.147; in experiment [2], 0.827; in experiment [3] it was -0.0493; in experiment [4], 0.223; in experiment [5] it was -0.203; in experiment [6], 0.161. The results for the composite z-score in [7], in experiment [9] and in [10] were 0.528, 0.0886 and -0.0346, respectively. Further, the z-score in experiment [8] is 0.813 (inactive).

On to `COCCOC(=O)N1C(=O)[C@@]2(c3cc(C#CCNC(N)=O)ccc31)[C@H](c1ccccc1OCCO)N1[C@H](c3ccccc3)[C@H](c3ccccc3)OC(=O)[C@H]1[C@@H]2C(=O)N1CCN(c2ncccn2)CC1`, for which the composite z-score stood at 0.202 in [1]; 1 in [2]; 0.0019 in experiment [3]; 1.15 in experiment [4]; 1.27 in [5]; 1.27 in experiment [6]. Besides, the composite z-score in [7] was 0.955; in experiment [9], 0.141; in experiment [10], -0.0618. In experiment [8], the z-score is -1.69 (inactive).

For `CC(C)NC(=O)[C@@]1(c2ccc([N+](=O)[O-])cc2)CC(=O)N(CC23CC4CC(CC(C4)C2)C3)[C@@H]1c1ccc(CO)cc1I`, the composite z-score in experiment [1] is 0.765; in experiment [2], 0.0289; in experiment [3] it was 0.11; in experiment [4] it was 0.252; in experiment [5] it was 0.931; in experiment [6] it was 0.607. Also, the composite z-score in experiment [7] is 0.964; in [9], 0.481; in [10], -0.0645. Further, the z-score in experiment [8] is -3.71 (inactive).

Consider `CCOC(=O)NN=C1C[C@@H](O)[C@@H](O)[C@@H]2[C@@H]3C(=O)N(C4CCCCC4)C(=O)[C@@H]3CC[C@H]12`, for which the composite z-score in experiment [1] was -0.242; in experiment [2], 0.459; in experiment [3], -0.067; in experiment [4] it was 0.267; in experiment [5], 0.932; in experiment [6], 0.215. Besides, the composite z-score in [7] was 0.444; in experiment [9], 0.142; in experiment [10], -0.0994. Also, in experiment [8], the z-score is 0.228 (inactive).

For the molecule `CCc1cc2c(nc1CC)CCN(CCC(C)=NO[C@@H](C)c1cc(-c3c(C)cc(C)cc3C)no1)C2`, the composite z-score in experiment [1] is -0.291; in [2], 0.0396; in experiment [3], -0.126; in [4] it was -0.298; in [5], -0.89; in experiment [6], 0.191. Further, the composite z-score is -0.0858 in experiment [7], -0.119 in experiment [9] and 0.0187 in experiment [10]. Moreover, in experiment [8], the z-score was -1.01 (inactive).

`CO[C@@H]1COC(=O)CCC[C@@H](C)[C@H](OC)COC(=O)CCC[C@H]1C`: the composite z-score is -0.298 in experiment [1]; 0.743 in experiment [2]; -0.0982 in experiment [3]; 0.219 in experiment [4]; 0.633 in experiment [5]; -0.63 in experiment [6]. In addition, the composite z-score in [7] worked out at 0.176; in [9] it was 0.561; in experiment [10] it was 0.369. The z-score in [8] was 0.462 (inactive).

Consider `C[C@@H](c1ccccc1)N1C(=O)[C@H]2[C@H]3[C@H](O)C=CC(=O)[C@@H]3CC[C@H]2C1=O`, for which the composite z-score in experiment [1] is -0.663; in experiment [2], 0.0994; in experiment [3], -0.218; in experiment [4], 0.277; in experiment [5] it was 0.348; in [6], 0.185. Further, the composite z-score in experiment [7] was 0.609; in experiment [9], 0.123; in [10] it was -0.0738. Besides, in [8], the z-score was -0.608 (inactive).

In the case of `C=C(/C(=C/C[C@@H](OC(=O)c1ccncc1)c1ccc(OCCO)cc1)c1cnc2ccccc2c1)C(C)C`, the composite z-score was -0.342 in experiment [1]; -0.0128 in [2]; -0.186 in [3]; 0.128 in [4]; 0.772 in experiment [5]; 0.562 in [6]. The composite z-score in experiment [7] worked out at 0.694; in [9], 0.201; in experiment [10], 0.0206. Besides, the z-score in experiment [8] is -2.27 (inactive).

As to `CCOC(=O)[C@H](Cc1ccccc1)NC(=O)CCC1CC(OC(=O)NCc2ccc3c(c2)OCO3)CC2(CCCC(COC(=O)NCc3ccccc3)O2)O1` (stereo not given in full), the composite z-score in experiment [1] is -0.0824; in [2] it was 0.204; in experiment [3], -0.0103; in [4], 0.697; in [5] it was 0.808; in [6], 0.317. The values for the composite z-score in experiment [7], in experiment [9] and in experiment [10] were 0.718, 0.393 and 0.0505, respectively. Besides, in experiment [8], the z-score is 1.54 (inactive).

For `C=CCN1C(=O)[C@]2(O[C@H](CCn3cc(CCO)nn3)[C@@H]([Si](C)(C)c3ccc(OC)cc3)[C@@H]2C)c2cc(N3CCOC3=O)ccc21`, the composite z-score in experiment [1] is -0.0415; in experiment [2] it was 0.0421; in experiment [3] it was -0.152; in [4] it was 0.0622; in [5] it was -0.447; in experiment [6], 1.05. Moreover, the composite z-score in experiment [7] is 1.18; in experiment [9], -0.414; in experiment [10], -0.261. The z-score in [8] is -3.36 (inactive).

The values are drawn from PubChem BioAssay.
